Legend:
[1] = biological target: RAC-alpha serine/threonine-protein kinase (Homo sapiens) (UniProt P31749); settings: at 0.1 µM
[2] = biological target: RAC-alpha serine/threonine-protein kinase (Homo sapiens) (UniProt P31749); settings: at 1 µM
[3] = biological target: RAC-beta serine/threonine-protein kinase (Homo sapiens) (UniProt P31751); settings: at 0.1 µM
[4] = biological target: RAC-beta serine/threonine-protein kinase (Homo sapiens) (UniProt P31751); settings: at 1 µM
[5] = biological target: RAC-gamma serine/threonine-protein kinase (Homo sapiens) (UniProt Q9Y243); settings: at 0.1 µM
RAC-gamma serine/threonine-protein kinase (Homo sapiens), sequence (Q9Y243 whole entry): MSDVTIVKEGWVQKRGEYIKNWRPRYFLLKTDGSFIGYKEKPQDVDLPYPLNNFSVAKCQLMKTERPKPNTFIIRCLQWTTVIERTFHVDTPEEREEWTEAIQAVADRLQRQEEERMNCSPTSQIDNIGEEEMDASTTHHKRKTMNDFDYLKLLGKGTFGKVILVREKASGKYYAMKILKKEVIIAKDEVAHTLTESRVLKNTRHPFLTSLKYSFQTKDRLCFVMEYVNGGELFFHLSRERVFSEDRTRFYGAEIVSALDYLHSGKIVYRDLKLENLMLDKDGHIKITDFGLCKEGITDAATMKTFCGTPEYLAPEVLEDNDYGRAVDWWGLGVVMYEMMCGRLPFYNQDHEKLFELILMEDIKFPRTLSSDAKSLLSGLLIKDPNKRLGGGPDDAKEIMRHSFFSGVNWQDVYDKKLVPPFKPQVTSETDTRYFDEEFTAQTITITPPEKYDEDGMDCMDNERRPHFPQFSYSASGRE

[6] = biological target: RAC-gamma serine/threonine-protein kinase (Homo sapiens) (UniProt Q9Y243); settings: at 1 µM
[7] = biological target: G protein-coupled receptor kinase 6 (Homo sapiens) (UniProt P43250); settings: at 0.1 µM
G protein-coupled receptor kinase 6 (Homo sapiens), sequence (P43250 whole entry, looked up): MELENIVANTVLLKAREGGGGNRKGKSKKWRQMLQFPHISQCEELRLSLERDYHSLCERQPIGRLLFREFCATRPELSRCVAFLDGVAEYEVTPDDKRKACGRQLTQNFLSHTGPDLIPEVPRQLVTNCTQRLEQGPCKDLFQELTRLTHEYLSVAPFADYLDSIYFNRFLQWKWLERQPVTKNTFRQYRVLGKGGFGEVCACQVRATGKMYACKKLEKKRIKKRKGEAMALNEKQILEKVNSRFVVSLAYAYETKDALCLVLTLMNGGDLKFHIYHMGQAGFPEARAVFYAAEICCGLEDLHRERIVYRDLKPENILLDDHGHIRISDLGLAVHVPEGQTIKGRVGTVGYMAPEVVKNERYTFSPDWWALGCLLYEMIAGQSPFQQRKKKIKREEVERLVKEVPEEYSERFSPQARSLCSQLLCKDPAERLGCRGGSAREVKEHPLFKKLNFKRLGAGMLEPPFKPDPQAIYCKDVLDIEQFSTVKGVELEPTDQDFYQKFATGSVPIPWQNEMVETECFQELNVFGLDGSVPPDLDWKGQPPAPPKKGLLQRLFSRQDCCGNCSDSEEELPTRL

[8] = biological target: G protein-coupled receptor kinase 6 (Homo sapiens) (UniProt P43250); settings: at 1 µM
[9] = biological target: T1, Rhodopsin kinase GRK7 (Homo sapiens) (UniProt Q8WTQ7); settings: at 0.1 µM
T1 sequence (whole entry): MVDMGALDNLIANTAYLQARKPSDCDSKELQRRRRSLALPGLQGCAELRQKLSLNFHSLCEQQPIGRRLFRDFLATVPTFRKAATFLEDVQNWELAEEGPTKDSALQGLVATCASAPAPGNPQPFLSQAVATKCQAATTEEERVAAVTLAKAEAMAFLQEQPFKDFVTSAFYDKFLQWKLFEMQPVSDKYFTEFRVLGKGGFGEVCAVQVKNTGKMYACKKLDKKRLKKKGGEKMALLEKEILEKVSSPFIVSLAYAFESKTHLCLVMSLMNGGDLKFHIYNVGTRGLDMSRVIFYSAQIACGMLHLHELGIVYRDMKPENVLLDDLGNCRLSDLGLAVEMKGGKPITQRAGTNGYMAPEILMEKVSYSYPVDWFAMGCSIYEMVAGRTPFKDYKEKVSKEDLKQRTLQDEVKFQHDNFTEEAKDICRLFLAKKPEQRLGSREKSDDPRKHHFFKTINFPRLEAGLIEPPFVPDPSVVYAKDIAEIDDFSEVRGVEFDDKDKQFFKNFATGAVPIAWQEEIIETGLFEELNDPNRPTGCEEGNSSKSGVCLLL

[10] = biological target: T1, Rhodopsin kinase GRK7 (Homo sapiens); settings: at 1 µM
[11] = biological target: Serine/threonine-protein kinase MRCK alpha (Homo sapiens) (UniProt Q5VT25); settings: at 0.1 µM
Serine/threonine-protein kinase MRCK alpha (Homo sapiens), sequence (Q5VT25 whole entry): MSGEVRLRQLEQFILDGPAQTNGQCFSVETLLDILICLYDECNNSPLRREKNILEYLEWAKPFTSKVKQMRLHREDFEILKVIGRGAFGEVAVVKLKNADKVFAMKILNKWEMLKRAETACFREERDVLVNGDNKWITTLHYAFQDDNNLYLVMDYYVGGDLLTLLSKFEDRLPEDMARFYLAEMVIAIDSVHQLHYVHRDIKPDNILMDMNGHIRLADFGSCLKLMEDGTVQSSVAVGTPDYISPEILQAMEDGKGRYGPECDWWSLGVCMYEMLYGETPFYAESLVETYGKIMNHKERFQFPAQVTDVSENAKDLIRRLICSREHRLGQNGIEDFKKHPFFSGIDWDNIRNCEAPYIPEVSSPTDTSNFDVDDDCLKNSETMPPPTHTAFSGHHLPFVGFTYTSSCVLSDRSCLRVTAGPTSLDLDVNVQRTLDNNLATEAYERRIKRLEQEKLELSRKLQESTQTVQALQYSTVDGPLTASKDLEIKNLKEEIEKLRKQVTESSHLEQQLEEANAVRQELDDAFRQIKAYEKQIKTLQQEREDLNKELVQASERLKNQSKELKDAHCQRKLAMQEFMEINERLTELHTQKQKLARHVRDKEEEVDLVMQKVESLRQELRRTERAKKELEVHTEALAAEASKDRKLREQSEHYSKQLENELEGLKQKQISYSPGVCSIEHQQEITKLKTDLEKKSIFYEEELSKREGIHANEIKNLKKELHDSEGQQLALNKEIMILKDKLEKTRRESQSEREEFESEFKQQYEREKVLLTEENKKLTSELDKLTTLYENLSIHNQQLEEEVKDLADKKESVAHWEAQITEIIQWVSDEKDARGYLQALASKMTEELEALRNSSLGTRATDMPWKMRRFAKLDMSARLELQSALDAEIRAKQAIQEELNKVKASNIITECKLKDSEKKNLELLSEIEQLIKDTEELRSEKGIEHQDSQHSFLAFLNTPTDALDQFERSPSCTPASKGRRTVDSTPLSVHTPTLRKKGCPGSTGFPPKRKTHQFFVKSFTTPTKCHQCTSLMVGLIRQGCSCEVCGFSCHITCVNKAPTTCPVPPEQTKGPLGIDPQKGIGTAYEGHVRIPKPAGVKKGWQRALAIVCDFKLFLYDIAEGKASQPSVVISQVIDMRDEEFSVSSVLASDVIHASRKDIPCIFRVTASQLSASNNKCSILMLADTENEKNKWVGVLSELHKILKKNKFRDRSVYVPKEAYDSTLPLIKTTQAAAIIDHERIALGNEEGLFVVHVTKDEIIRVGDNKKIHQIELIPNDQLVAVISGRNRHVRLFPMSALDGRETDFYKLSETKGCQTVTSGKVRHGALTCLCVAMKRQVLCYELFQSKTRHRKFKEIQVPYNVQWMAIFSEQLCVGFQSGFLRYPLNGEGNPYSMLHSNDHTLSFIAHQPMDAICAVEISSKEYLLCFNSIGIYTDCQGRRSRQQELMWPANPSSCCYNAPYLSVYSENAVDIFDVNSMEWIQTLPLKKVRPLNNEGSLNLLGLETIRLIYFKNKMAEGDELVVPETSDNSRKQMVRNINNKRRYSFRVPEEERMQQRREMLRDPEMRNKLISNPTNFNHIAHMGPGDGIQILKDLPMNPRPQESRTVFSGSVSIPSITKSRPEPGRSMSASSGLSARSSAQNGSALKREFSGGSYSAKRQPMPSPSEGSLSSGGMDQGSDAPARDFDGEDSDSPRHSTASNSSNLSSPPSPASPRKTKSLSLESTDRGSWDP

[12] = biological target: Serine/threonine-protein kinase MRCK alpha (Homo sapiens) (UniProt Q5VT25); settings: at 1 µM
[13] = biological target: Serine/threonine-protein kinase MRCK beta (Homo sapiens) (UniProt Q9Y5S2); settings: at 0.1 µM
[14] = biological target: Serine/threonine-protein kinase MRCK beta (Homo sapiens) (UniProt Q9Y5S2); settings: at 1 µM
[15] = biological target: Ribosomal protein S6 kinase alpha-5 (Homo sapiens) (UniProt O75582); settings: at 0.1 µM
[16] = biological target: Ribosomal protein S6 kinase alpha-5 (Homo sapiens) (UniProt O75582); settings: at 1 µM
[17] = biological target: Ribosomal protein S6 kinase alpha-4 (Homo sapiens) (UniProt O75676); settings: at 0.1 µM
Ribosomal protein S6 kinase alpha-4 (Homo sapiens), sequence (O75676 whole entry, looked up): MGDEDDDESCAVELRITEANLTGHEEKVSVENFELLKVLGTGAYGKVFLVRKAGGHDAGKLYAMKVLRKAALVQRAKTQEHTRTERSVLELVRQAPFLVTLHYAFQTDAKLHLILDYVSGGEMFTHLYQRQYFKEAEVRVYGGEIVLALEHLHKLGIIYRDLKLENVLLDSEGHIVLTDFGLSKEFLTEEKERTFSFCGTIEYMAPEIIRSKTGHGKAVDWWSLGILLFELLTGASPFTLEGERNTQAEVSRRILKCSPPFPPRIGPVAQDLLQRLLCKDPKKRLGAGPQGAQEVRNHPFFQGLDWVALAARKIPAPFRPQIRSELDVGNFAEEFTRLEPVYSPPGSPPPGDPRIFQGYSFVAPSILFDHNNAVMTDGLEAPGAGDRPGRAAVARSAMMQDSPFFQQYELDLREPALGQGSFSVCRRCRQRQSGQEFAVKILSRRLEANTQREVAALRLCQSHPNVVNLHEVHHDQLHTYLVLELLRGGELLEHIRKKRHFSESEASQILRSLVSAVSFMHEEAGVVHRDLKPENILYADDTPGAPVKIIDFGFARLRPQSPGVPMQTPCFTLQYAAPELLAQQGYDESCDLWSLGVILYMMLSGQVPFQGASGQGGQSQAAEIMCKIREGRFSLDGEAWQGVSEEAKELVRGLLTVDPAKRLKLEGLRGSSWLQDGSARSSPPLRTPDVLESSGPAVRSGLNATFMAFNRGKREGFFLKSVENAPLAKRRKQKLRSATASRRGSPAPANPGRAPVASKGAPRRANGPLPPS

[18] = biological target: Ribosomal protein S6 kinase alpha-4 (Homo sapiens) (UniProt O75676); settings: at 1 µM
[19] = biological target: Ribosomal protein S6 kinase beta-1 (Homo sapiens) (UniProt P23443); settings: at 0.1 µM
Ribosomal protein S6 kinase beta-1 (Homo sapiens), sequence (P23443 whole entry, looked up): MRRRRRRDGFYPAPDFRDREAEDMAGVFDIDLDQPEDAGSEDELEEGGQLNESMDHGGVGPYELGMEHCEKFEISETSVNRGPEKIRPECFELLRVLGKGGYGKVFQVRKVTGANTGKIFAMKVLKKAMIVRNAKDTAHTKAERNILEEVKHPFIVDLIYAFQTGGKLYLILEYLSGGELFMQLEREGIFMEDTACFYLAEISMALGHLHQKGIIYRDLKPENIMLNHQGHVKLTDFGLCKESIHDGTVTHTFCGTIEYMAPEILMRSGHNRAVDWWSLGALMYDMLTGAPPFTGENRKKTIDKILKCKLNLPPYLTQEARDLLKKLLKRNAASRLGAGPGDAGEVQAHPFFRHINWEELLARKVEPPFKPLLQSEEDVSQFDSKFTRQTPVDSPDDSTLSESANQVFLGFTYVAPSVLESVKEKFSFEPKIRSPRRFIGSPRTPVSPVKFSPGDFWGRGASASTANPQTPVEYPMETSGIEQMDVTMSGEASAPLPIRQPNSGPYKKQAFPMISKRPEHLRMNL

[20] = biological target: Ribosomal protein S6 kinase beta-1 (Homo sapiens) (UniProt P23443); settings: at 1 µM

RAC-beta serine/threonine-protein kinase (Homo sapiens), sequence (P31751 whole entry): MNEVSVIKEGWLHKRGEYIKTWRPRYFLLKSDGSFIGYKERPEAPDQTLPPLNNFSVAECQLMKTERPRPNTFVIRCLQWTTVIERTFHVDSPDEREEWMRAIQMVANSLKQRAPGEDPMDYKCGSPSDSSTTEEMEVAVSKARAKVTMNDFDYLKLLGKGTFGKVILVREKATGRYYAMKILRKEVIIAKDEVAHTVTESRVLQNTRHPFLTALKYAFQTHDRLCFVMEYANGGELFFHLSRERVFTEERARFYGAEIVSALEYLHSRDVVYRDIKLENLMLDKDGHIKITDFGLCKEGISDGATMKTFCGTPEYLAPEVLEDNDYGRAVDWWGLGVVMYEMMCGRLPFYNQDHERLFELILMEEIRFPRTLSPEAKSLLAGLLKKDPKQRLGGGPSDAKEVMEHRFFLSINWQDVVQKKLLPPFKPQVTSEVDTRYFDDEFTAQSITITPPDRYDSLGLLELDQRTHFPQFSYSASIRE
RAC-alpha serine/threonine-protein kinase (Homo sapiens), sequence (P31749 whole entry): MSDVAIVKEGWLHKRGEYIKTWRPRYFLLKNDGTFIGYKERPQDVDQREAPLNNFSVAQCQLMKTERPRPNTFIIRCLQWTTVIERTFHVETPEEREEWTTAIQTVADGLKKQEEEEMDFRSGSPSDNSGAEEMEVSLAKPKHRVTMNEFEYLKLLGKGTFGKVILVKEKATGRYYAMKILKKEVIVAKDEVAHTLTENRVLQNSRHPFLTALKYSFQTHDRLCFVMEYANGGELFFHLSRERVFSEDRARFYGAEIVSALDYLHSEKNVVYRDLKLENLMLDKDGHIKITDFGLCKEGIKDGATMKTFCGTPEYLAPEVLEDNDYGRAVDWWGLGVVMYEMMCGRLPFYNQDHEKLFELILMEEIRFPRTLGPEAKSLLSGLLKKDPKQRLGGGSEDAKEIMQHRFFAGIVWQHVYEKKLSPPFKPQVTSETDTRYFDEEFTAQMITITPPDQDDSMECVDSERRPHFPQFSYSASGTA

| SMILES | inhibition [1] [%] | inhibition [2] [%] | inhibition [3] [%] | inhibition [4] [%] | inhibition [5] [%] | inhibition [6] [%] | inhibition [7] [%] | inhibition [8] [%] | inhibition [9] [%] | inhibition [10] [%] | inhibition [11] [%] | inhibition [12] [%] | inhibition [13] [%] | inhibition [14] [%] | inhibition [15] [%] | inhibition [16] [%] | inhibition [17] [%] | inhibition [18] [%] | inhibition [19] [%] | inhibition [20] [%] |
| --- | --- | --- | --- | --- | --- | --- | --- | --- | --- | --- | --- | --- | --- | --- | --- | --- | --- | --- | --- | --- |
| COc1cc2ncnc(Nc3ccc(C)c(O)c3)c2cc1OC | 0.49 | 0.96 | 1.99 | 1.77 | 1.98 | 1.76 | 6 | 5.91 | 4.99 | 7.5 | 0.29 | 0.79 | 1.59 | 0.25 | 5.09 | 4.76 | 4.36 | 2.32 | 3.34 | 2.36 |
| N#Cc1c(NC(=O)c2ccccc2F)sc2c1CCCC2 | -0.97 | -1.21 | -1.71 | -1.01 | -1.05 | -0.44 | 1.29 | 2.2 | 2.28 | -1.97 | 1.07 | -1.26 | 0.23 | -0.14 | -2.83 | -2.33 | -1.11 | -0.35 | -0.91 | -0.98 |
| NS(=O)(=O)c1cccc(Nc2cc(-c3ccc(F)cc3)n[nH]2)c1 | 1.57 | 2.41 | 3.5 | 2.66 | 2.29 | 3.03 | 4.03 | 8.09 | 2.68 | 5.14 | -0.33 | 4.84 | -0.58 | 2.02 | 9.72 | 11.4 | 3.37 | 5.59 | 1.79 | 3.12 |
| C[C@@H](Oc1cc(-n2cnc3ccc(OC[C@@H](O)CO)cc32)sc1C(N)=O)c1ccccc1Cl | -0.94 | -0.9 | -0.48 | -0.32 | 0.07 | -0.44 | 1.08 | 4.23 | -4.63 | 3.37 | -0.35 | 4.31 | 1.02 | 3.59 | -1.23 | -0.54 | 0.35 | 1.7 | 0.75 | 1.5 |
| CCn1c(-c2nonc2N)nc2ccc(F)cc21 | 0.42 | 0.42 | 1.94 | 2.93 | 1.09 | 2.41 | 9.58 | 11.3 | 5.6 | 11.3 | -0.42 | 3.28 | -0.61 | 1.2 | 7.13 | 21.2 | 3.5 | 10.8 | 3.92 | 28.4 |
| CCS(=O)(=O)c1ccc(OC)c(Nc2nccc(N(C)c3ccc4c(C)n[nH]c4c3)n2)c1 | 1.44 | 1.19 | 1.01 | 2.53 | 0.55 | 2.78 | -0.58 | 1.67 | 9.6 | 1.83 | -4.24 | -2.48 | 0.97 | 0.83 | 4.1 | 1.28 | 2.02 | 0.35 | 0.02 | 1.3 |
| COc1cc2ncnc(Nc3ccc4c(cnn4Cc4ccccc4)c3)c2cc1OC | -0.49 | 0.77 | 0.99 | 1 | 0.08 | 2.09 | -0.46 | 2.17 | 9.43 | 2.89 | 1.92 | 0.94 | -0.95 | -0.76 | 7.1 | 7.6 | 1.21 | 2.89 | 0.98 | 1.35 |
| ON=C1CCc2cc(-c3nc(C4CCNCC4)[nH]c3-c3ccncc3)ccc21 | 0.07 | -0.21 | 0.72 | -1.73 | -0.56 | 0.98 | 0.43 | -2.74 | -0.92 | 1.83 | 1.01 | 1.89 | -0.75 | 1.17 | -0.09 | -0.44 | -0.82 | 1.3 | 0.43 | -1.14 |
| CN(C)C(=O)O[C@H]1CN[C@H](C#Cc2cc3ncnc(Nc4ccc(OCc5cccc(F)c5)c(Cl)c4)c3s2)C1 | 0.44 | 1.13 | 1.82 | 1.59 | 1.22 | -1.3 | 3.73 | 0.78 | 2.97 | 8.33 | -0.3 | -0.73 | 0.58 | 2.77 | 2.4 | 4.95 | 0.06 | 4.03 | 0.89 | 2.08 |
| OCc1ccc(-c2nc(-c3ccccn3)c(-c3ccc4c(c3)OCO4)[nH]2)cc1 | 1.19 | 1.53 | 2.08 | 2.51 | 1.57 | 0.86 | 0.03 | 1.18 | 2.93 | -2.28 | 0.27 | -0.19 | 0.91 | 1.33 | 4.12 | 3.7 | 1.01 | 3.89 | 2.09 | 3.2 |
| Cc1ccc(NC(=O)CC2CC2)cc1-c1ccc(C(=O)NCC2CC2)cc1 | 0.17 | 0.7 | 1.47 | 1.58 | 1.47 | 1.65 | 2.05 | 6.65 | 0.94 | 0.75 | -0.72 | 2.73 | -0.56 | 0.45 | 8.94 | 8.13 | 2.17 | 2.4 | 1.73 | 2.46 |
| CS(=O)(=O)Nc1cccc(-c2ccc3c(NC(=O)C4CC4)n[nH]c3c2)c1 | 0.47 | -0.39 | 0.26 | 0.15 | 0.35 | -2.8 | 1.58 | -0.72 | 0.25 | 2.21 | 1.58 | 2.47 | 0.84 | 1.32 | 1.49 | 1.04 | 0.62 | 2.85 | 1.15 | 1.9 |
| Nc1nccc(-c2c(-c3ccc(F)cc3)nn3cc(C(F)(F)F)ccc23)n1 | 0.02 | -0.66 | -0.52 | 0.01 | 0.2 | -5.93 | -1.46 | -0.24 | 3.74 | 4.14 | -3.46 | -4.53 | -0.89 | -2.82 | -0.99 | -2.88 | 1.24 | -1.94 | -0.77 | -3 |

— ChEMBL document CHEMBL1961873, “Compounds: GSK PKIS; Assays: Nanosyn kinase panel” (2012)
